Reference: the supplement of paper PMC4709259
Where a name gives a salt, the structure may show the parent alone. ± gives the standard deviation.

Legend:
Jurkat [1] = assay: mean cell size (FSC-A) relative to DMSO control (fraction of control); higher = larger cells; details: 48 h
Outline: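 Jurkat cells seeded at 600 cells/µl were incubated 1 h, then exposed for 48h to the Enzo Screen-Well FDA Approved Drug Library v2.0 at 25µM in 0.9% (v/v) final DMSO. Drugs that cut counts below 20% of controls were diluted 10-fold and retested, down to 25nM. Cell count and mean cell size (forward scatter area) were read on an Accuri C6 flow cytometer, relative to solvent-only controls. Plates held 6-12 controls; values are means of 3 biological replicates.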

Jurkat [2] = assay: cell count relative to DMSO control (fraction of control); higher = more cells (less growth inhibition); details: 48 h

Compound | mean cell size (Jurkat [1]) | cell count (Jurkat [2])
CC(C)NCC(O)COc1ccc(CCOCC2CC2)cc1 (configuration not stated) [Betaxolol·HCl] (concentration: 25 µM) | 1.01 ± 0.038 | 0.95 ± 0.17
Nc1ccn([C@@H]2CS[C@H](CO)O2)c(=O)n1 [Lamivudine] (concentration: 25 µM) | 0.995 ± 0.046 | 0.624 ± 0.13
CN(C)CCc1c[nH]c2ccc(Cn3cncn3)cc12 [Rizatriptan Benzoate] (concentration: 25 µM) | 1.02 ± 0.039 | 0.844 ± 0.01
COc1c(N2CCNC(C)C2)c(F)cc2c(=O)c(C(=O)O)cn(C3CC3)c12 (configuration not stated) [Gatifloxacin] (concentration: 25 µM) | 0.956 ± 0.024 | 0.661 ± 0.17
Cc1cn([C@H]2C[C@H](N=[N+]=[N-])[C@@H](CO)O2)c(=O)[nH]c1=O [Zidovudine (3'-Azido-3'-Deoxythymidine)] (concentration: 25 µM) | 1.03 ± 0.025 | 0.714 ± 0.027
CCN1CCN(C(=O)N[C@@H](C(=O)N[C@@H]2C(=O)N3[C@@H]2SC(C)(C)[C@@H]3C(=O)O)c2ccccc2)C(=O)C1=O [Piperacillin] (concentration: 25 µM) | 1 ± 0.015 | 0.91 ± 0.068
COc1cc2nc(N3CCN(C(=O)C4CCCO4)CC3)nc(N)c2cc1OC (configuration not stated) [Terazosin·HCl] (concentration: 25 µM) | 0.997 ± 0.047 | 0.607 ± 0.059
CCCCc1oc2ccccc2c1C(=O)c1cc(I)c(OCCN(CC)CC)c(I)c1 [Amiodarone·HCl] (concentration: 2.5 µM) | 1.05 ± 0.018 | 0.616 ± 0.12
CC(=O)NC[C@H]1CN(c2ccc(N3CCOCC3)c(F)c2)C(=O)O1 [Linezolid] (concentration: 25 µM) | 0.942 ± 0.018 | 0.718 ± 0.084
CC(=O)N1CCN(c2ccc(OCC3COC(Cn4ccnc4)(c4ccc(Cl)cc4Cl)O3)cc2)CC1 (configuration not stated) [Ketoconazole] (concentration: 25 µM) | 0.84 ± 0.013 | 0.564 ± 0.035
CN1CCN2c3ncccc3Cc3ccccc3C2C1 (configuration not stated) [Mirtazapine] (concentration: 25 µM) | 0.958 ± 0.033 | 0.951 ± 0.02
CCCNC(C)C(=O)Nc1ccccc1C (configuration not stated) [Prilocaine·HCl] (concentration: 25 µM) | 1 ± 0.022 | 0.693 ± 0.13
CCCc1nc(C)c2c(=O)nc(-c3cc(S(=O)(=O)N4CCN(CC)CC4)ccc3OCC)[nH]n12 [Vardenafil] (concentration: 25 µM) | 0.966 ± 0.021 | 0.646 ± 0.099
CCCCNC(=O)NS(=O)(=O)c1ccc(C)cc1 [Tolbutamide] (concentration: 25 µM) | 0.976 ± 0.032 | 0.606 ± 0.22
Cc1cccc(C)c1OCC(C)N (configuration not stated) [Mexiletine·HCl] (concentration: 25 µM) | 0.983 ± 0.012 | 0.719 ± 0.014
OC(Cn1cncn1)(Cn1cncn1)c1ccc(F)cc1F [Fluconazole] (concentration: 25 µM) | 0.969 ± 0.054 | 0.325 ± 0.14
CCCC(=O)O[C@]1(C(=O)COC(C)=O)CC[C@H]2[C@@H]3C[C@H](F)C4=CC(=O)C=C[C@]4(C)[C@@]3(F)[C@@H](O)C[C@@]21C [Difluprednate] (concentration: 25 µM) | 0.935 ± 0.037 | 0.605 ± 0.14
COC(=O)CCc1ccc(OCC(O)CNC(C)C)cc1 (configuration not stated) [Esmolol] (concentration: 25 µM) | 0.9278 ± 0.0077 | 1.08 ± 0.12
CC(COc1ccccc1)N(CCCl)Cc1ccccc1 (configuration not stated) [Phenoxybenzamine·HCl] (concentration: 25 µM) | 0.965 ± 0.021 | 0.746 ± 0.08
CCOC(=O)[C@H](CCc1ccccc1)N[C@H]1CCc2ccccc2N(CC(=O)O)C1=O [Benazepril·HCl] (concentration: 25 µM) | 0.965 ± 0.012 | 0.885 ± 0.035
CN(C)CCCN1c2ccccc2CCc2ccccc21 [Imipramine·HCl] (concentration: 25 µM) | 0.952 ± 0.045 | 0.525 ± 0.16
Brc1c(NC2=NCCN2)ccc2nccnc12 [Brimonidine] (concentration: 25 µM) | 0.954 ± 0.027 | 0.9 ± 0.091
CCCCCCCCCCCCCCCC(=O)O[C@@H]1[C@@H](O)[C@@H](O)[C@@H]([C@H](NC(=O)[C@@H]2C[C@@H](CCC)CN2C)[C@H](C)Cl)O[C@@H]1SC [Clindamycin Palmitate·HCl] (concentration: 25 µM) | 1 ± 0.044 | 0.725 ± 0.025

Compound | mean cell size (Jurkat [1]) | cell count (Jurkat [2])
CC(C)/N=c1\cc2n(-c3ccc(Cl)cc3)c3ccccc3nc-2cc1Nc1ccc(Cl)cc1 [Clofazimine] (concentration: 2.5 µM) | 0.952 ± 0.03 | 0.695 ± 0.066
CCN(CC)CCNC(=O)c1c(C)[nH]c(/C=C2\C(=O)Nc3ccc(F)cc32)c1C [Sunitinib Malate] (concentration: 250 nM) | 0.906 ± 0.031 | 0.861 ± 0.089
CC[C@H]1OC(=O)[C@H](C)[C@@H](O[C@H]2C[C@@](C)(OC)[C@@H](O)[C@H](C)O2)[C@H](C)[C@@H](O[C@@H]2O[C@H](C)C[C@H](N(C)C)[C@H]2O)[C@](C)(O)C[C@@H](C)C(=O)[C@H](C)[C@@H](O)[C@]1(C)O [Erythromycin] (concentration: 25 µM) | 0.97 ± 0.038 | 0.871 ± 0.061
C[C@@H](O[C@H]1OCCN(Cc2n[nH]c(=O)[nH]2)[C@H]1c1ccc(F)cc1)c1cc(C(F)(F)F)cc(C(F)(F)F)c1 [Aprepitant] (concentration: 2.5 µM) | 1.08 ± 0.022 | 0.651 ± 0.024
CC(C)(C)NCC(O)COc1cccc2c1CC(O)C(O)C2 (configuration not stated) [Nadolol] (concentration: 25 µM) | 0.928 ± 0.041 | 0.487 ± 0.059
OCCN1CCN(CCCN2c3ccccc3Sc3ccc(C(F)(F)F)cc32)CC1 [Fluphenazine·HCl] (concentration: 2.5 µM) | 1.13 ± 0.017 | 0.701 ± 0.079
CCCCCCCCCCC[C@@H](C[C@@H]1OC(=O)[C@H]1CCCCCC)OC(=O)[C@H](CC(C)C)NC=O [Orlistat (Tetrahydrolipstatin)] (concentration: 25 µM) | 0.808 ± 0.043 | 0.355 ± 0.074
Cc1[nH]c(=O)c(C#N)cc1-c1ccncc1 [Milrinone] (concentration: 25 µM) | 0.919 ± 0.051 | 0.361 ± 0.085
CCCCCN(C)CCC(O)(P(=O)(O)O)P(=O)(O)O [Ibandronate·Na Monohydrate] (concentration: 25 µM) | 0.941 ± 0.063 | 0.298 ± 0.14
CN(C/C=C/c1ccccc1)Cc1cccc2ccccc12 [Naftifine·HCl] (concentration: 25 µM) | 0.956 ± 0.028 | 0.848 ± 0.089
O=C(O)CCCc1ccccc1 [Sodium Phenylbutyrate] (concentration: 25 µM) | 0.936 ± 0.024 | 1.05 ± 0.12
Cc1cn[nH]c1 [Fomepizole] (concentration: 25 µM) | 0.99 ± 0.036 | 0.868 ± 0.17
CCn1cc(C(=O)O)c(=O)c2cc(F)c(N3CCNCC3)cc21 [Norfloxacin] (concentration: 25 µM) | 0.9213 ± 0.0047 | 0.982 ± 0.014
Nc1nc2ccc(OC(F)(F)F)cc2s1 [Riluzole·HCl] (concentration: 2.5 µM) | 1.01 ± 0.028 | 0.573 ± 0.029
N=C(N)N [Guanidine·HCl] (concentration: 25 µM) | 0.94 ± 0.018 | 1.02 ± 0.096
CN(C)CCc1c[nH]c2ccc(CS(=O)(=O)N3CCCC3)cc12 [Almotriptan] (concentration: 25 µM) | 0.95 ± 0.053 | 0.62 ± 0.18
COc1c2occc2cc2ccc(=O)oc12 [Methoxsalen (Xanthotoxin)] (concentration: 25 µM) | 1.04 ± 0.019 | 0.761 ± 0.14
O=C1CCC(N2C(=O)c3ccccc3C2=O)C(=O)N1 (configuration not stated) [Thalidomide] (concentration: 25 µM) | 0.922 ± 0.015 | 1.01 ± 0.12
COC(=O)C1=C(C)NC(C)=C(C(=O)OCC(C)C)C1c1ccccc1[N+](=O)[O-] (configuration not stated) [Nisoldipine] (concentration: 25 µM) | 1.09 ± 0.047 | 0.342 ± 0.015
CN(C/C=C/C#CC(C)(C)C)Cc1cccc2ccccc12 [Terbinafine·HCl] (concentration: 25 µM) | 0.947 ± 0.018 | 0.947 ± 0.08
C[C@]12CCC(=O)C=C1[C@@H]1C[C@@H]1[C@H]1[C@@H]3[C@@H]4C[C@@H]4[C@@]4(CCC(=O)O4)[C@@]3(C)CC[C@@H]12 [Drospirenone] (concentration: 25 µM) | 0.962 ± 0.03 | 0.692 ± 0.11
C[C@@H](CN1CC(=O)NC(=O)C1)N1CC(=O)NC(=O)C1 [Dexrazoxane] (concentration: 25 µM) | 0.9682 ± 0.0057 | 0.411 ± 0.11
NNCCc1ccccc1 [Phenelzine Sulfate] (concentration: 25 µM) | 0.942 ± 0.015 | 0.882 ± 0.12
